Results filed as inconclusive are left out. Entries that show only a call come without a potency. Activity calls are given as the source filed them. Unless noted, calls come from the whole dose curve; as a rule, active = well fitted inhibition curve with a large enough effect; inconclusive = small, poorly fitted or top-dose-only effect; inactive = flat fitted curve, though single readings scatter. Where a SMILES comes first, the peptide text is derived from it. Bridges are numbered along the chain shown (N, C = ends). [ ]: non-standard residue; d: D form. The star is where a group is joined. ξ: configuration not given here. d(aThr) = C[C@@H](O)[C@@H](N)C(=O)O; ξThr(3R) = C[C@@H](O)C(N)C(=O)O; pGlu = O=C1CC[C@@H](C(=O)O)N1; X3 = CC[C@@H](C)CCCCC(=O)*; dDab = NCC[C@@H](N)C(=O)O
Columns and labels:
[1] = P-glycoprotein substrates identified in KB-8-5-11 adenocarcinoma cell line, qHTS therapeutic library screen (AID 1346987); conditions: outcome: dose series up to 44.5 µM unless noted; note: nearly all actives have a fitted effect of over 65% in size; note: potency is the fitted concentration of half-maximal effect
In short: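 In this qHTS, P-gp-rich KB-8-5-11 cells received library compounds across a concentration range. Viability was quantified by luminescence after 72 h at 37 degree C.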

[2] = molecular target: Atrial natriuretic peptide receptor 1 (Homo sapiens) (UniProt P16066); experiment: Natriuretic polypeptide receptor (hNpr1) antagonism - Pilot CMLD screen (AID 1347052; calls by dose curve;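 note: HEK293 cells with hNpr1 stimulated by hNppA peptide at 0.1 nM; cGMP level read as GloSensor luciferase luminescence after agonist stimulation; series mostly up to about 9.2 µM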)
Protocol: In order to identify small molecular compounds that inhibit the hNpr1 receptor we developed a high-throughput assay to measure inhibition of the guanylate cyclase activity of the receptor. cGMP production was measured using a circular permutated Firefly luciferase (FLuc) enzyme functionally linked to the cGMP binding domain of human phosphodiesterase 5 (GloSensor technology pGS-40F, (Fan, F. et al. 2008). The cGMP-sensor was expressed in human embryonic kidney 293 (HEK-293) cells and FLuc activity was measured after stimulation with hNrp agonist peptide. hNrp agonists activates the receptor's associated guanylyl cyclase (GC) domain producing cGMP which then binds to the GloSensor resulting in FLuc activation, the enzymatic activity of which can be measured as bioluminescence with addition of luciferin substrate.
This assay was initially piloted by testing with a small library of specialty compounds.
PROTOCOL TABLES (as described by Inglese J, Shamu CE and Guy RK. 2007)
SEQUENCE No. (e.g., 1, 2, 3, etc.); […] (e.g., Cells, Incubation, Reagent, etc.); VALUE and DESCRIPTION.
1. Cells. […]
7. […] GloSensor baseline pre-read luminescence measured using CCD-based camera (Viewlux). […]
10. […] GloSensor post-hNppA luminescence measured using CCD-based camera (Viewlux). […]
1. […] Cells counted with Invitrogen Countess (30,000,000 - 50,000,000 cells/flask). […]

Sequence of Atrial natriuretic peptide receptor 1 (Homo sapiens) (P16066 whole entry, looked up, the tested form may be a part): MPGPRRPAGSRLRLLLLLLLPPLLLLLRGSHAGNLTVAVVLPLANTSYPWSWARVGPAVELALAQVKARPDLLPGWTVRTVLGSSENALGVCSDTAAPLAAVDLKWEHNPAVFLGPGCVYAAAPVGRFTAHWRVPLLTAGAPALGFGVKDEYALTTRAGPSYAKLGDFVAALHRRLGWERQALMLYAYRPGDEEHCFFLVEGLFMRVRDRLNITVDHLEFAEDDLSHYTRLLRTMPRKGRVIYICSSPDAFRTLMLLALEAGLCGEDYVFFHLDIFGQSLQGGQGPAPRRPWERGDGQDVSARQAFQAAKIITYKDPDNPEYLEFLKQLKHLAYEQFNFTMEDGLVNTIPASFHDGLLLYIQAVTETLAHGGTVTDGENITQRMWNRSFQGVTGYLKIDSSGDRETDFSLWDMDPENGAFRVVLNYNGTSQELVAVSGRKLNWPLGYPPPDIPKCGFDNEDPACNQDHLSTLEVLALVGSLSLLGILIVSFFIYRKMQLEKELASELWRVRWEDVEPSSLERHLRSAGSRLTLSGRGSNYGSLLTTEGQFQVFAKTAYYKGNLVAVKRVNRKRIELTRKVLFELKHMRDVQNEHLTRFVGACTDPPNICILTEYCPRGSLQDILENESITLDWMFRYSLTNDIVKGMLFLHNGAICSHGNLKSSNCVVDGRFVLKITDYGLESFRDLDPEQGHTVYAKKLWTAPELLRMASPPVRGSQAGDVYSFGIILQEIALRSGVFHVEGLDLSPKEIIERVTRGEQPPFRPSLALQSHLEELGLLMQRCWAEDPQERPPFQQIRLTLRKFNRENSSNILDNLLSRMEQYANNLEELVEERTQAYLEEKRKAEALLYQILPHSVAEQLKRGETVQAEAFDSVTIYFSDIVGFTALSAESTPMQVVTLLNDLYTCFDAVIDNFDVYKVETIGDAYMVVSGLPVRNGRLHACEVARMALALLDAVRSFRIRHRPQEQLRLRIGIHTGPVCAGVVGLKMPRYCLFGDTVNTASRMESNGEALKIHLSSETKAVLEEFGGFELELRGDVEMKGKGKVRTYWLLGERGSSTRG

Row | Compound | Potency [1] | outcome [2]
1 | H-RKDVY-OH | inactive | 
2 | CC[C@H](C)[C@H](NC(=O)[C@H](Cc1ccccc1)NC(=O)[C@H](C)NC(=O)[C@H](CC(=O)O)NC(=O)[C@H](CCCCN)NC(=O)[C@H](CO)NC(=O)[C@@H]1CCCN1C(=O)[C@@H]1CCC(=O)N1)C(=O)NCC(=O)N[C@@H](CC(C)C)C(=O)N[C@@H](CCSC)C(N)=O ([pGlu]PSKDAFIGLM-NH2) | inactive | 
3 | NCC(O)CC(=O)O (configuration not stated) | inactive | 
4 | CC(C)(C)NCC(O)CSc1nc(-c2ccc(C(N)=O)s2)cs1 (configuration not stated) | inactive | 
5 | CC(C)(CO)[C@@H](O)C(=O)NCCCC(=O)O | inactive | 
6 | C[C@]12CCC(=O)C[C@@H]1CC[C@@H]1[C@@H]2CC[C@]2(C)C=CC[C@@H]12 | inactive | 
7 | CN[C@H](CC(C)C)C(=O)N[C@H]1C(=O)N[C@@H](CC(N)=O)C(=O)N[C@H]2C(=O)N[C@H]3C(=O)N[C@H](C(=O)N[C@@H](C(=O)O)c4cc(O)cc(O)c4-c4cc3ccc4O)[C@H](O)c3ccc(c(Cl)c3)Oc3cc2cc(c3O[C@@H]2O[C@H](CO)[C@@H](O)[C@H](O)[C@H]2O[C@H]2C[C@](C)(N)C(O)[C@H](C)O2)Oc2ccc(cc2Cl)[C@H]1O (some centres not stated) | inactive | 
8 | C=Cc1c(C)c2cc3nc(cc4[nH]c(cc5nc(cc1[nH]2)C(C)=C5CCC(=O)OC)c(CCC(=O)O)c4C)[C@@]1(C)C3=CC=C(C(=O)OC)[C@H]1C(=O)OC | inactive | 
9 | CC(C)(C)C(=O)OCC(=O)[C@H]1CC[C@H]2[C@@H]3CCC4=CC(=O)CC[C@]4(C)[C@H]3CC[C@]12C | inactive | 
10 | CSCCC(N)C(=O)O (configuration not stated) | inactive | 
11 | C/C=C/C=C/C(=O)O | inactive | 
12 | OCCOCCOCCO | inactive | 
13 | CN=C1C=CC(=C(c2ccc(N(C)C)cc2)c2ccc(N(C)C)cc2)C=C1 | 20.6 µM (active) | 
14 | CC(=O)NCCCS(=O)(=O)O | inactive | 
15 | C=C1CC[C@H](O)C/C1=C\C=C1/CCC[C@]2(C)[C@@H]([C@H](C)CCCC(C)C)CC[C@@H]12 | inactive | 
16 | O=C(O)c1cc(N=Nc2ccc(O)c(C(=O)O)c2)ccc1O | inactive | 

Row | Compound | Potency [1] | outcome [2]
17 | NC(=O)Oc1ccc(Cc2ccccc2)cc1 | inactive | 
18 | CCCCC(=O)O[C@H]1CC[C@H]2[C@@H]3CCc4cc(O)ccc4[C@H]3CC[C@]12C | 14.6 µM (active) | 
19 | FC(F)(F)C(F)(F)C(F)(F)C(F)(F)C(F)(F)C(F)(F)F | inactive | 
20 | CC(C)(C)NCC(O)c1ccc(O)c(CO)n1 (configuration not stated) | inactive | 
21 | CO/N=C(\C(=O)N[C@@H]1C(=O)N2C(C(=O)[O-])=C(C[n+]3ccc(N)n3CCO)CS[C@H]12)c1csc(N)n1 | inactive | 
22 | NC[C@@H]1O[C@H](O[C@H]2[C@@H](O)[C@H](O[C@@H]3[C@@H](O)[C@H](N)C[C@H](N)[C@H]3O[C@H]3O[C@H](CO)[C@@H](O)[C@H](O)[C@H]3N)O[C@@H]2CO)[C@H](N)[C@@H](O)[C@@H]1O | inactive | 
23 | CC[C@@H](C)CCCCC(=O)N[C@H](CCN)C(=O)N[C@@H](C(=O)N[C@H](CCN)C(=O)N[C@@H]1CCNC(=O)C([C@@H](C)O)NC(=O)[C@@H](CCN)NC(=O)[C@@H](CCN)NC(=O)[C@@H](CC(C)C)NC(=O)[C@@H](Cc2ccccc2)NC(=O)[C@@H](CCN)NC1=O)[C@@H](C)O (stereo partly drawn) (X3-[dDab][d(aThr)][dDab][dDab][dDab][dF][dL][dDab][dDab][ξThr(3R)]; lactam 4-C) | inactive | 
24 | COC1[C@@H](O[C@@H]2O[C@H](C)[C@@H](O[C@H]3C[C@@](C)(O)[C@H](OC(=O)CC(C)C)[C@H](C)O3)[C@H](N(C)C)[C@H]2O)[C@@H](CC=O)C[C@@H](C)[C@@H](O)/C=C/C=C/C[C@@H](C)OC(=O)C[C@H]1OC(C)=O (some centres not stated) | inactive | 
25 | Cn1nnnc1SCC1=C(C(=O)O)N2C(=O)[C@@H](NC(=O)[C@H](O)c3ccccc3)[C@H]2SC1 | inactive | 
26 | O=C(O)CN(CC(=O)O)CC1=CC2C(=CC1=O)Oc1cc(O)c(CN(CC(=O)O)CC(=O)O)cc1C21OC(=O)c2ccccc21 (configuration not stated) | inactive | 
27 | O=C1c2ccccc2C(=O)C1c1ccc(F)cc1 | inactive | 
28 | O=C(O)c1ccc(OCCn2ccnc2)cc1 | inactive | 
29 | Cc1c(O)c(=O)ccn1C | inactive | inactive
30 | CC(C)[C@@H]1CC[C@@H](C)C[C@H]1OC(=O)c1ccccc1O | inactive | 
31 | O=C(OC[C@H]1O[C@@H](OC(=O)c2cc(O)c(O)c(OC(=O)c3cc(O)c(O)c(O)c3)c2)[C@H](OC(=O)c2cc(O)c(O)c(OC(=O)c3cc(O)c(O)c(O)c3)c2)[C@@H](OC(=O)c2cc(O)c(O)c(OC(=O)c3cc(O)c(O)c(O)c3)c2)[C@@H]1OC(=O)c1cc(O)c(O)c(OC(=O)c2cc(O)c(O)c(O)c2)c1)c1cc(O)c(O)c(OC(=O)c2cc(O)c(O)c(O)c2)c1 | 23.1 µM (active) | 
